Data: the supplement of paper PMC9262897, “Low-cost anti-mycobacterial drug discovery using engineered E. coli” (Nature Communications, 2022)
Structures can show the parent of a compound that is named as a salt. ± gives the standard deviation of the averaged measurements.

What was measured:
Assay in all cases: growth (OD600 after 10 h); higher = more growth (less inhibition)
[1] = test system: E. coli TESEC Alr+ wild-type control; conditions: compound 0.1 mM; raw OD600 reference: median of DMSO wells 0.241, cell-free background 0.041
Procedure: (§1)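 TESEC Mtb Alr E. coli, or the Alr+ wild-type control, in 384-well plates with Prestwick library compounds at 0.1 mM and 1% DMSO, across arabinose induction levels of 1E3 to 1E7 nM. Growth is read as OD600 after 10 h at 37 °C in triplicate biological replicates.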

E. coli TESEC Mtb Alr [2] = conditions: compound 0.1 mM
Procedure: as §1

E. coli TESEC Mtb Asd = conditions: compound 0.1 mM
Procedure: (§2)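 TESEC E. coli strains in which the native enzyme is deleted and replaced by arabinose-inducible Mtb Asd, DapB, CysH or TrpD, each grown in its selective medium. Strains were screened against the Prestwick library at 0.1 mM and 1% DMSO in 384-well format at low and high arabinose induction. Growth is read as OD600 after 10 h in triplicate.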

E. coli TESEC Mtb DapB = conditions: compound 0.1 mM
Procedure: as §2

E. coli TESEC Mtb Alr [3] = conditions: compound 0.1 mM; remark: listed apart in the source
Procedure: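 TESEC Mtb Alr E. coli (ΔaraC ΔtolC ΔentC Δalr ΔdadX, arabinose-inducible Mtb Alr) or the Alr+ wild-type control strain, grown in defined M9-fructose medium without D-alanine in 96-well plates with Prestwick library compounds at 0.1 mM and 1% DMSO. Low Alr induction is 0.1 µM arabinose and high induction is 10 mM arabinose.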

[4] = arabinose 1000 nM, raw OD600 reference: median of DMSO wells 0.294, cell-free background 0.041
[5] = arabinose 10000 nM, raw OD600 reference: median of DMSO wells 0.264, cell-free background 0.041
[6] = arabinose 100000 nM, raw OD600 reference: median of DMSO wells 0.201, cell-free background 0.041
[7] = arabinose 1000000 nM, raw OD600 reference: median of DMSO wells 0.193, cell-free background 0.041
[8] = arabinose 10000000 nM, raw OD600 reference: median of DMSO wells 0.146, cell-free background 0.041
[9] = arabinose induction (level): High, raw OD600 reference: median of DMSO wells 0.331, cell-free background 0.041
[10] = arabinose induction (level): Low, raw OD600 reference: median of DMSO wells 0.417, cell-free background 0.041
[11] = arabinose induction (level): High, raw OD600 reference: median of DMSO wells […], cell-free background 0.041
[12] = arabinose induction (level): Low, raw OD600 reference: median of DMSO wells 0.227, cell-free background 0.041
[13] = arabinose 100 nM, raw OD600 reference: median of DMSO wells 0.413, cell-free background 0.052
[14] = arabinose 10000000 nM, raw OD600 reference: median of DMSO wells […], cell-free background 0.052

| SMILES | growth [1] | growth (E. coli TESEC Mtb Alr [2]; [4]) | growth (E. coli TESEC Mtb Alr [2]; [5]) | growth (E. coli TESEC Mtb Alr [2]; [6]) | growth (E. coli TESEC Mtb Alr [2]; [7]) | growth (E. coli TESEC Mtb Alr [2]; [8]) | growth (E. coli TESEC Mtb Asd; [9]) | growth (E. coli TESEC Mtb Asd; [10]) | growth (E. coli TESEC Mtb DapB; [11]) | growth (E. coli TESEC Mtb DapB; [12]) | growth (E. coli TESEC Mtb Alr [3]; [13]) | growth (E. coli TESEC Mtb Alr [3]; [14]) |
| --- | --- | --- | --- | --- | --- | --- | --- | --- | --- | --- | --- | --- |
| NCCc1c[nH]cn1 [Histamine dihydrochloride] | 0.24 ± 0.012 | 0.2947 ± 0.0029 | 0.258 ± 0.0056 | 0.192 ± 0.019 | 0.192 ± 0.011 | 0.139 ± 0.003 | 0.303 ± 0.062 | 0.403 ± 0.011 | 0.193 ± 0.015 | 0.23 ± 0.0077 | 0.42 ± 0.011 | 0.312 ± 0.0092 |
| COc1cnc(NS(=O)(=O)c2ccc(N)cc2)nc1 [Sulfameter] | 0.242 ± 0.0095 | 0.283 ± 0.0042 | 0.239 ± 0.011 | 0.218 ± 0.029 | 0.158 ± 0.0061 | 0.143 ± 0.0066 | 0.442 ± 0.039 | 0.399 ± 0.024 | 0.207 ± 0.027 | 0.243 ± 0.0072 | 0.407 ± 0.021 | 0.336 ± 0.0042 |
| Cc1c(C)c2c(c(C)c1O)CCC(C)(COc1ccc(CC3SC(=O)NC3=O)cc1)O2 (centres undefined) [Troglitazone] | 0.0771 ± 0.022 | 0.108 ± 0.06 | 0.0436 ± 0.0028 | 0.16 ± 0.011 | 0.0474 ± 0.003 | 0.104 ± 0.016 | 0.0511 ± 0.00036 | 0.0536 ± 0.0033 | 0.08 ± 0.0038 | 0.126 ± 0.04 | 0.0885 ± 0.025 | 0.0573 ± 0.00085 |
| O=C1c2c(O)cccc2Cc2cccc(O)c21 [Anthralin] | 0.161 ± 0.0039 | 0.159 ± 0.018 | 0.169 ± 0.017 | 0.205 ± 0.0082 | 0.151 ± 0.0087 | 0.182 ± 0.0047 | 0.22 ± 0.013 | 0.306 ± 0.13 | 0.246 ± 0.017 | 0.229 ± 0.051 | 0.29 ± 0.034 | 0.239 ± 0.03 |
| CCn1cc(C(=O)O)c(=O)c2cc(F)c(N3CCNC(C)C3)c(F)c21 (centres undefined) [Lomefloxacin hydrochloride] | 0.04153 ± 0.0004 | 0.0411 ± 0.00064 | 0.03993 ± 0.00021 | 0.0417 ± 0.00042 | 0.03983 ± 0.00025 | 0.04157 ± 0.00015 | 0.04757 ± 0.00021 | 0.0494 ± 0.0013 | 0.0491 ± 0.0012 | 0.0483 ± 0.0006 | 0.0534 ± 0.0016 | 0.0512 ± 0.0011 |
| NNC(=O)c1ccncc1 [Isoniazid] | 0.242 ± 0.0073 | 0.288 ± 0.006 | 0.275 ± 0.0043 | 0.239 ± 0.052 | 0.186 ± 0.007 | 0.139 ± 0.0028 | 0.396 ± 0.028 | 0.429 ± 0.083 | 0.194 ± 0.0035 | 0.242 ± 0.052 | 0.405 ± 0.0067 | 0.359 ± 0.022 |
| COc1ccc(-c2ccc(=N)n(CCCC(=O)O)n2)cc1 [Gabazine bromide] | 0.247 ± 0.012 | 0.279 ± 0.029 | 0.262 ± 0.007 | 0.225 ± 0.027 | 0.19 ± 0.0086 | 0.148 ± 0.0044 | 0.232 ± 0.02 | 0.342 ± 0.055 | 0.206 ± 0.0056 | 0.208 ± 0.021 | 0.402 ± 0.0095 | 0.341 ± 0.0049 |
| CC1(C)[C@H](C(=O)O)N2C(=O)C[C@H]2S1(=O)=O [Sulbactam] | 0.241 ± 0.0052 | 0.305 ± 0.0083 | 0.263 ± 0.0075 | 0.244 ± 0.009 | 0.202 ± 0.015 | 0.165 ± 0.01 | 0.39 ± 0.029 | 0.438 ± 0.016 | 0.2 ± 0.006 | 0.225 ± 0.025 | 0.409 ± 0.0061 | 0.361 ± 0.011 |
| CC(=O)O[C@@]12CO[C@@H]1C[C@H](O)[C@@]1(C)C(=O)[C@H](O)C3=C(C)[C@@H](OC(=O)[C@H](O)[C@@H](NC(=O)OC(C)(C)C)c4ccccc4)C[C@@](O)([C@@H](OC(=O)c4ccccc4)[C@H]21)C3(C)C [Docetaxel] | 0.266 ± 0.005 | 0.34 ± 0.0038 | 0.299 ± 0.014 | 0.311 ± 0.094 | 0.134 ± 0.011 | 0.206 ± 0.02 | 0.248 ± 0.011 | 0.373 ± 0.071 | 0.204 ± 0.016 | 0.229 ± 0.047 | 0.4282 ± 0.0041 | 0.297 ± 0.0093 |
| C=C1c2c(Cl)ccc(O)c2C(O)=C2C(=O)[C@]3(O)C(O)=C(C(N)=O)C(=O)[C@@H](N(C)C)[C@@H]3[C@@H](O)[C@H]12.O=C(O)c1cc(S(=O)(=O)O)ccc1O [Meclocycline sulfosalicylate] | 0.0437 ± 0.0018 | 0.0465 ± 0.0035 | 0.04467 ± 0.00042 | 0.047 ± 0.001 | 0.04453 ± 0.00031 | 0.0463 ± 0.0019 | 0.0721 ± 0.0074 | 0.0594 ± 0.0053 | 0.156 ± 0.089 | 0.05473 ± 0.00042 | 0.0611 ± 0.00062 | 0.0561 ± 0.00065 |
| CC(Oc1c(Cl)cccc1Cl)C1=NCCN1 (centres undefined) [Lofexidine] | 0.211 ± 0.008 | 0.27 ± 0.0089 | 0.259 ± 0.016 | 0.179 ± 0.015 | 0.172 ± 0.0071 | 0.139 ± 0.0016 | 0.261 ± 0.069 | 0.464 ± 0.093 | 0.205 ± 0.013 | 0.206 ± 0.012 | 0.406 ± 0.0098 | 0.331 ± 0.032 |
| CN(C)CCC[C@@]1(c2ccc(F)cc2)OCc2cc(C#N)ccc21 [Escitalopram oxalate] | 0.201 ± 0.0062 | 0.281 ± 0.014 | 0.251 ± 0.015 | 0.199 ± 0.0081 | 0.157 ± 0.0041 | 0.143 ± 0.007 | 0.297 ± 0.14 | 0.398 ± 0.064 | 0.179 ± 0.012 | 0.202 ± 0.014 | 0.412 ± 0.011 | 0.352 ± 0.0066 |
| CC1(C)S[C@@H]2[C@H](NC(=O)[C@H](C(=O)O)c3ccsc3)C(=O)N2[C@H]1C(=O)O [Ticarcillin sodium] | 0.256 ± 0.0056 | 0.296 ± 0.0051 | 0.28 ± 0.0035 | 0.2 ± 0.031 | 0.226 ± 0.0051 | 0.142 ± 0.0031 | 0.331 ± 0.056 | 0.305 ± 0.0068 | 0.178 ± 0.0019 | 0.196 ± 0.019 | 0.419 ± 0.0051 | 0.354 ± 0.0093 |
| COc1cc2nc(N3CCN(C(=O)C4COc5ccccc5O4)CC3)nc(N)c2cc1OC (centres undefined) [Doxazosin mesylate] | 0.054 ± 0.0033 | 0.047 ± 0.002 | 0.0476 ± 0.00044 | 0.0463 ± 0.0012 | 0.04047 ± 5.8e-05 | 0.0449 ± 0.0026 | 0.092 ± 0.023 | 0.0521 ± 0.004 | 0.194 ± 0.015 | 0.208 ± 0.038 | 0.277 ± 0.2 | 0.0514 ± 0.0015 |
| Cc1ccnc(NS(=O)(=O)c2ccc(N)cc2)n1 [Sulfamerazine] | 0.245 ± 0.0069 | 0.293 ± 0.013 | 0.229 ± 0.0029 | 0.211 ± 0.0032 | 0.154 ± 0.0069 | 0.133 ± 0.004 | 0.437 ± 0.023 | 0.4484 ± 0.0033 | 0.21 ± 0.0031 | 0.228 ± 0.018 | 0.42 ± 0.0052 | 0.334 ± 0.0087 |
| NCCCCCC(=O)O [Aminocaproic acid] | 0.249 ± 0.0031 | 0.314 ± 0.019 | 0.257 ± 0.016 | 0.1768 ± 0.00047 | 0.172 ± 0.0099 | 0.161 ± 0.0086 | 0.47 ± 0.023 | 0.438 ± 0.028 | 0.206 ± 0.02 | 0.28 ± 0.025 | 0.407 ± 0.017 | 0.354 ± 0.025 |
| CC[C@]12CCCN3CCc4c(n(c5ccccc45)[C@@](O)(C(=O)OC)C1)[C@@H]32 [Vincamine] | 0.235 ± 0.0064 | 0.276 ± 0.0046 | 0.258 ± 0.0043 | 0.193 ± 0.023 | 0.173 ± 0.0043 | 0.138 ± 0.0023 | 0.375 ± 0.011 | 0.456 ± 0.006 | 0.191 ± 0.015 | 0.266 ± 0.071 | 0.422 ± 0.011 | 0.322 ± 0.011 |
